Screening results: PubChem BioAssay, several laboratories
MazF activator = MazEF (E. coli) toxin RNase activation; P0AE70; FAM/BHQ RNA-DNA oligo cleavage fluorescence, 5 h; activation, % at 20 µM; hit rate 0.32% among 350,000; AID 504720; in the data active = activation above about 50%
Bead autofluor = compound fluorescence in toxin protease inhibitor counterscreen; compound autofluorescence counterscreen, microsphere flow cytometry; stronger effect = higher value; fluorescence intensity (test concentration not listed); hit rate 3.1% among 360,000; AID 624483; in the data active = fluorescence intensity above about 16000; inconclusive = no clear call, values can overlap the other calls
BoNT-A LC inh2 = inhibitors of Botulinum neurotoxin A light chain protease | multiplex microsphere protease substrate cleavage, flow cytometry | inhibition, % at 10 µM | hit rate 0.17% among 360,000 | AID 588499
BoNT-F LC inh = blocks Botulinum neurotoxin F light chain protease. Multiplex microsphere protease cleavage assay, flow cytometry. inhibition, % at 10 µM. hit rate 0.22% among 360,000. AID 588497; in the data active = inhibition above about 35%, passing the limit was not always enough; inconclusive = no clear call, values can overlap the other calls
Anthrax LF inh2 = anthrax lethal factor protease inhibition; inhibition, % at 10 µM; multiplex microsphere protease cleavage assay, LF; hit rate 0.12% among 360,000; P15917
Large screens that a line does not name were inactive. Most compounds without a hit are left out; they make up all but 3.6% or so of the library. Cut-off read from the data, not from the text of the source, unless noted: active = inhibition above about 30%; inconclusive = no clear call, values can overlap the other calls; inactive = below that.

CCCCOC(=O)C1=C(C)Nc2ncnn2C1c1ccc(OC)c(OC)c1 (stereo not given)	Bead autofluor 21510, BoNT-A LC inh2 inconclusive
CCN(CC)CCCn1c(=S)[nH]c2cc(C(=O)OC)ccc2c1=O	Bead autofluor 23192
O=C(NCCOC(=O)c1ccccc1C(=O)OCCNC(=O)c1cccnc1)c1cccnc1	Bead autofluor 19258
COCCNC(=O)c1ccc2c(c1)NC(=O)CS2	Bead autofluor 19046
CCSCCCn1[nH]c2ccccc2c1=O	none
COc1cc(OC)cc(C(=O)NCc2ccc3c(c2)OCO3)c1	BoNT-F LC inh inconclusive
CC1(C)OC(=O)C(=CNc2ccccc2)C(=O)O1	Bead autofluor 18882
COc1ccc(-c2cc(-c3ccccc3)nc(-c3ccc4c(c3)NC(=O)CO4)c2)cc1	Bead autofluor 19614, BoNT-A LC inh2 inconclusive
COc1cc(-c2cc(C(=O)Nc3c(Cl)cc(Cl)cc3Cl)c3ccccc3n2)cc(OC)c1OC	none
Cc1cnc(NC(=O)C2CCCO2)s1 (stereo not given)	Bead autofluor 16597, BoNT-A LC inh2 inconclusive
O=C(COc1ccc(C(=O)c2ccc(F)cc2)cc1)Nc1cccc(S(=O)(=O)N2CCOCC2)c1	none
CC(=N)c1c(O)c2ccccc2oc1=O	none
COc1cc(/C=C(\C#N)c2nc3ccc(C)cc3[nH]2)c([N+](=O)[O-])cc1OC	none
COc1ccc(CNC(=O)CSc2nnc3c(n2)[nH]c2ccc(F)cc23)cc1	none
Cc1cc(=O)n2c(nc3ccccc32)[nH]1	Bead autofluor 24029
O=c1cccc2n1CC1CC2CN(Cc2cccc(Cl)c2Cl)C1 (stereo not given)	Bead autofluor 20838
COc1ccc2c(C)cc(SCC(=O)N3CCOCC3)nc2c1	BoNT-F LC inh 36.1
Cc1ccc2[nH]c3c(c2c1)CN(C(=O)CN1c2ccc(F)cc2CCC1C)CC3 (stereo not given)	Bead autofluor 21807, BoNT-A LC inh2 inconclusive
CCCCNC(=S)N(C)/N=C/c1ccc(OCc2ccc(C(=O)OC)cc2)c(OC)c1	none
Cc1ccc(S(=O)(=O)NC(CC(=O)O)c2ccco2)cc1 (stereo not given)	Bead autofluor 16531, BoNT-A LC inh2 inconclusive
CC1CCCN(S(=O)(=O)c2ccc(NC(=O)CCN3C(=O)c4ccccc4C3=O)cc2)C1 (stereo not given)	BoNT-F LC inh inconclusive
CCCCCC(=O)N1C[C@H](O)[C@@H](n2cc(C3CC3)nn2)C[C@@H]1c1ccc(Cl)cc1	none
CCC(Sc1nc2ccccc2o1)C(=O)O (stereo not given)	none
CCOC(=O)N1CC=C2C(C#N)=C(N)C(C#N)(C#N)[C@H](c3ccc(OCC)c(OCC)c3)[C@H]2C1	Bead autofluor 20898
CC[C@H]1c2[nH]c3ccccc3c2C[C@H]2C(=O)N(c3ccc(F)cc3)C(=O)N21	none
O=S1(=O)CC(N2CCN(CC3CC3)CC2)CN1Cc1ccccc1 (stereo not given)	none (no result: MazF activator)
CCOCCn1c(CC)nc2ccccc21	none
COC(=O)Nc1ccc(S(=O)(=O)Nc2cccc3ccccc23)cc1	Bead autofluor 21995, BoNT-A LC inh2 inconclusive
O=C(NCc1cn2ccccc2n1)C1CCC(=O)N(Cc2ccccc2F)C1 (stereo not given)	none
CCN(CC)CC(C)CNC(=O)CC(C(=O)N1CCc2ccccc21)n1ccnc1 (stereo not given)	none
CN(Cc1nnc(-c2ccc(F)cc2)o1)c1ccccc1	none
CC1(C)C2CCC(CN)C1C2 (stereo not given)	none
CCC(=O)Nc1ccc(C(=O)CSc2nnc(-c3ccc(O)cc3)n2CC2CCCO2)cc1 (stereo not given)	Bead autofluor 23574
c1ccc(-n2nnnc2SCc2cn3ccccc3n2)cc1	Bead autofluor inconclusive
CCCCNC(=O)C(CC)Sc1nc2sc(C(=O)OC)c(C)c2c(=O)n1N (stereo not given)	none
Cc1ccc(CC2C(=O)N(C)C(=O)N(C)C2=O)s1	Bead autofluor 21258, BoNT-A LC inh2 inconclusive
CC1CCc2[nH]nc(C(=O)O)c2C1 (stereo not given)	Bead autofluor 20725
Cc1ccc(Cn2ccc(NC(=O)c3cc(-c4ccc(Br)cc4)on3)n2)cc1	Bead autofluor 16876
Cc1ccc2c(c1)c1nc3ccccc3nc1n2CCN1CCOCC1	none
Cc1ccc(C(O)c2nc3ccccc3n2C)cc1 (stereo not given)	BoNT-F LC inh 35.4
CC1c2cc3c(cc2CCN1C(=O)c1cccc(Cl)c1)OCCCO3 (stereo not given)	none
CCn1cc(C(=O)NCc2ccco2)c(=O)c2cc(S(=O)(=O)N3CCc4ccccc4C3)ccc21	Bead autofluor 20784
CCCCN(CCCNC(=O)c1c(C)cc(=O)oc1C)c1ccccc1	Bead autofluor 22469
O=C(CCC(=O)N1CCOc2ccc(Cl)cc21)NCCCN1CCC(Cc2ccccc2)CC1	none
CN(C(=O)CSc1nc(-c2cccs2)nc2ccccc12)C1CCS(=O)(=O)C1 (stereo not given)	none
O=C(CNC(=O)c1ccccc1F)NC1CC1	Bead autofluor 19571, BoNT-A LC inh2 inconclusive
O=C(NCC1CCCO1)C1CCCN(Cc2cnn(-c3ccccc3)c2-n2cccc2)C1 (stereo not given)	none
O=c1oc(CCO)cc2ccc(Br)cc12	none
O=C(CC[C@H]1O[C@@H](n2ccc(=O)[nH]c2=O)[C@H](O)[C@@H]1O)N[C@H](Cc1ccccc1)C(=O)NCC1CCCO1 (stereo not given in full)	none (no result: MazF activator)
Cc1cccc2cc(C(c3nnnn3C(C)(C)C)N3CCN(C(=O)c4ccco4)CC3)c(=O)[nH]c12 (stereo not given)	none
O=C(Cn1c(=S)[nH]c2ccccc2c1=O)N1CCC2(CC1)OCCO2	Bead autofluor 24695
Cc1sc(NC(=O)CSc2n[nH]c(N)n2)c(C#N)c1C	MazF activator 53
COc1cccc(C2NC(=O)NC(C)=C2C(=O)Nc2cccc(C)c2C)c1 (stereo not given)	none
O=C1c2ccccc2C(=O)N1Cc1ccc2c(c1)OCO2	none
O=c1oc2ccccc2cc1-c1nc2c(s1)CCc1ccccc1-2	BoNT-A LC inh2 64.2
O=C(Nc1cccc(Cl)c1N1CCCC1)c1ccc(Br)o1	Bead autofluor 21468
CC(c1ccccc1)C1C(C#N)=C(N)OC2=C1C(=O)CC(C)(C)C2 (stereo not given)	Bead autofluor 23366
O=C(CSc1nc2ccccc2c(=O)n1NC(=O)c1ccccc1)c1ccccc1	Bead autofluor 22548
O=C(c1ccc(Cl)cc1)c1cnc(-c2ccccc2)s1	none (no result: Bead autofluor, BoNT-A LC inh2, BoNT-F LC inh, Anthrax LF inh2)
O=c1[nH]c(SCc2ccc(OC(F)(F)F)cc2)nc2c1CCC2	none (no result: MazF activator)
C=CCn1c(C)cc(C(=O)CN2NS(=O)(=O)c3ccccc3C2=O)c1C	MazF activator 57
Cc1cc(NC(=O)CCC(=O)N(CCC(C)C)C(C(=O)NCC2CCCO2)c2ccccc2C)no1 (stereo not given)	none
CC1=C(C(=O)OC(C)C)C(c2ccc(N(C)C)cc2)C2=C(CC(C)(C)CC2=O)N1 (stereo not given)	none
